Screening data from PubChem BioAssay.
The sample as a whole holds a higher share of hits than the screen did.
RE007 growth inh = less growth of the S. pombe RE007 Vpr strain | S. pombe RE007 Vpr strain, BacTiter-Glo ATP luminescence, 24 h | 360,000 compounds, 0.21% hits | Potency, µM (titrated, usually from 92.2 µM), without a hit: at the highest dose activity change, negative = less growth, most hits filed as inhibitors | AID 651644; active means well fitted falling curve with a large enough effect; inconclusive means small, poorly fitted or top-dose-only effect; inactive means no such curve, though single readings can be large or run the other way; further: potency means the concentration at half of the fitted maximal effect; on the % scale 0 is the no-effect control and ±100 the full control effect; nearly all actives have a fitted effect of over 50% in size
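Fission yeast strain RE007, carrying one chromosomally integrated HIV-1 vpr copy, was seeded at OD 0.01 in PMG+AL medium with 23 nL pinned compound. After 24 h at 30 °C and 99% humidity, viability was read by BacTiter-Glo luminescence.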
Shiga inhibitor = Shiga toxin inhibition | Vero cells, Shiga toxin protein synthesis inhibition reporter | inhibition, % at 38.7 µM | 290,000 compounds, 9.2% hits | AID 2315; in the data active means inhibition mostly above about 28%, no sharp cut-off; inactive means mostly below about 43%; further: 0% is about no effect
LmPK inh = inhibitors of Leishmania mexicana pyruvate kinase. Q27686. purified LmPK, Kinase-Glo ATP luminescence, 1 h. Potency, µM (series often up to 57.5 µM), for inactives: top-dose activity change, negative = inhibition, actives largely listed as inhibitors. 290,000 compounds, 0.37% hits. AID 1721; further: potency means the concentration at half of the fitted maximal effect; on the % scale 0 is the no-effect control and ±100 the full control effect
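Purified LmPK (0.1 nM) with 0.5 mM PEP and 0.1 mM ADP in imidazole buffer pH 7.2 with MgCl2/KCl, 1 h at room temperature. ATP formed was read by luciferase luminescence and normalized to no-enzyme and uninhibited controls.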
Tb PYK inh = T. brucei pyruvate kinase inhibition | Q57TT1 | TbPYK enzyme, Kinase-Glo Plus ATP luminescence, 45 min | 410,000 compounds, 0.12% hits | Potency, µM (doses to about 76.8 µM), inactives show at the highest dose activity, negative = inhibition, usual class: inhibitors; further: potency means the concentration at half of the fitted maximal effect; on the % scale 0 is the no-effect control and ±100 the full control effect; nearly all actives have a fitted effect of over 50% in size
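ADP (130 uM final) triggers the TbPYK reaction after compound addition; incubation is 45 min at room temperature. Kinase-Glo Plus is then added and luminescence imaged. Normalized data are fitted to concentration-effect curves.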
Cycloheximide cs = affects cycloheximide protein synthesis inhibition readout, counter-screen. cell reporter, cycloheximide protein synthesis inhibition counterscreen. max response, %. 300,000 compounds, 12% hits; in the data active means max response mostly above about 13%, no sharp cut-off; inactive means mostly below about 14%; further: read at 38.3 µM for the half of the compounds with a filed dose; 0% is about no effect
FBPA Giardia inh = blocks Giardia fructose-bisphosphate aldolase activity; A8B2U2; 290,000 compounds, 0.71% hits; purified Giardia FBPA; Potency, µM (highest dose often 59.6 µM), for inactives: top-dose activity, negative = inhibition, usual class: inhibitors; further: potency means the concentration at half of the fitted maximal effect; on the % scale 0 is the no-effect control and ±100 the full control effect; nearly all actives have a fitted effect of over 55% in size
Target sequence (A8B2U2 whole entry, looked up): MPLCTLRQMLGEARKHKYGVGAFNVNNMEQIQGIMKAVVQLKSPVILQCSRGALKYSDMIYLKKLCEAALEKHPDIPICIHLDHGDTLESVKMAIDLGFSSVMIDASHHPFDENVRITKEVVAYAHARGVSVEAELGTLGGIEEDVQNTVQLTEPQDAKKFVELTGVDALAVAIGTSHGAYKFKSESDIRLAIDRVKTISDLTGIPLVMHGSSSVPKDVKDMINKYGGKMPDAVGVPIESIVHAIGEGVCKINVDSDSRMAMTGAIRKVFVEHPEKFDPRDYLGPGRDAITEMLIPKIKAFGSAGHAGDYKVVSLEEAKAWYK
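Giardia FBPA (40 nM reagent) was preincubated 10 min at RT with compound (up to 57.5 uM final), then substrate plus GAPDH/TPI/NAD/arsenate coupling system with diaphorase/resazurin was added; resorufin fluorescence (525/598 nm) was read after 20 min.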
An asterisk follows results filed as active; ? = inconclusive; / = no result given; + = active, no number; [ ] = dose if it differs, or a comment. Unless noted, the call rests on the fitted dose curve; in most records, active means well fitted curve in the direction sought with a large enough effect; inconclusive means small, poorly fitted or top-dose-only effect, or another doubt; inactive means no such curve, though single readings can be large; an effect the other way counts as inactive or inconclusive.

SMILES	RE007 growth inh	Shiga inhibitor	LmPK inh	Tb PYK inh	Cycloheximide cs	FBPA Giardia inh
COc1ccc(-c2ccc(N(C)C)cc2)cc1C1C2C=CCC(C)C2C(=O)N1Cc1ccccc1 (configuration not stated)	/	1.6	/	/	6.5	2.0%
COc1cc([N+](=O)[O-])ccc1NC(=O)N1CCC2(CC1)Nc1ccccc1-n1cccc12	/	/	/	-1.6%	/	/
c1ccc2sc(SSc3nc4ccccc4s3)nc2c1	/	/	/	-5.3%	/	/
Brc1ccc(-c2nc(-c3ccncc3)no2)o1	-6.8%	63.8*	-2.3%	-8.3%	24.0*	7.0%
Cc1ccc2nc(NC(=O)c3cc(-c4ccco4)nc4ccccc34)sc2c1	-4.3%	35.1	1.1%	-1.3%	23.7*	2.1%
Cc1cccc(Nc2c3c(nc4nncn24)CCC3)c1C	/	/	/	2.5%	/	/
Cn1nnc2cc(NC(=O)Nc3ccccc3F)ccc21	-13.6%	/	/	-3.1%	/	/
CCc1ccc2occ(CC(=O)Nc3ccc(OC)c(Cl)c3)c2c1	/	36.5*	/	-7.7%	13.1	/
C=CCOC(=O)N[C@@H](CCc1ccccc1)C(C(C)=O)C(C)=O	/	/	/	/	/	-0.2%
CCOc1ccccc1N1CCN(S(=O)(=O)c2ccc(C3CCCCC3)cc2)CC1	/	/	/	-10.3%	/	/
COc1ccc(C2/C=C\CN(C(=O)c3ccccc3)C(C)C(=O)N2Cc2ccc(F)cc2)cc1 (configuration not stated)	/	-13.8	/	/	-0.3	-5.9%
COc1ccc(C2=NN(C(=O)/C=C/c3ccccc3)C(c3ccccc3)C2)c(OC(C)=O)c1 (configuration not stated)	/	-3.5	6.6%	-12.6%	5.0	-1.6%
Cc1ccc(Cn2c(SCC(=O)C(C)(C)C)nc3ccsc3c2=O)cc1	/	/	/	-6.4%	/	/
COC(=O)c1ccc(COc2ccccc2/C=N/Nc2cccc(C(=O)O)c2)cc1	-9.2%	80.0*	4.0%	-2.4%	55.3*	-4.0%
Cc1cc(C)c2c(N)c(C(=O)NCC3CCCCC3)sc2n1	-14.9%	130.0*	2.5%	-16.0%	35.3*	-4.2%
CCCCc1nn2c(=O)cc(COC(=O)C(C)Oc3ccccc3)nc2s1 (configuration not stated)	/	/	/	-20.2%	/	/
CC(C)(C)CC(=O)Nc1nnc2n1CCS2	/	/	/	-3.1%	/	/
O=C(NC(=S)N1CCCc2ccccc21)c1ccc([N+](=O)[O-])cc1	10.1%	58.5*	0.9%	0.0%	47.4*	-2.1%
COC(=O)c1nc2ccc(C)cn2c1F	-4.3%	36.3	5.0%	2.7%	19.5*	1.4%
CC1C/C(=N/NC(=O)c2cccc(F)c2)c2ccc(O)cc2C1 (configuration not stated)	-14.8%	+	3.5%	-0.4%	42.0*	5.6%
COC(=O)CSc1nc(C)c(C(C)=O)cc1C#N	-11.6%	46.2	-1.2%	-0.2%	23.5*	2.5%
O=C(Nc1nnc([C@@H]2C[C@H](O)[C@@H](CO)O2)s1)c1cccc2ccccc12	-9.3%[18.4 µM]	/	/	-1.0%	/	/
CCOC(=O)c1[nH]c(C)c(C(=O)O)c1C	/	-14.6	12.5%	/	-8.2	-0.4%
COc1ccc(-n2c(=O)c(-c3ccc(Cl)cc3)nc3cnc(N4CCNCC4)nc32)cc1	/	/	/	/	/	2.9%
Cc1cccnc1CN1CCN(C(=O)c2cc(COc3ccc4ncccc4c3)on2)CC1	-29.3%	-6.0	-5.8%	-6.0%	1.6	0.1%
SMILES	RE007 growth inh	Shiga inhibitor	LmPK inh	Tb PYK inh	Cycloheximide cs	FBPA Giardia inh
Cc1ccc(/C=N/NC(=O)NC2CCCCC2)o1	10.6%	41.5*	1.1%	-5.3%	20.9*	-1.3%
O=C(NCc1ccc(-c2nc3ccccc3s2)cc1)c1cc2ccccc2o1	-15.1%	48.4*	3.7%	-6.4%	19.8*	7.7%
Cc1ccc(NC(=O)c2cc3c(=O)[nH]c4ccccc4c3n2C)cc1F	/	/	/	1.1%	/	/
Cc1c(C(=O)N(CCO)Cc2ccccc2)oc2c(F)cccc12	-4.6%	32.3*	-0.9%	-3.8%	35.2*	-22.9%
O=C(CSc1nnc2ccccn12)NCc1cccs1	-3.3%	52.1*	10.5%	5.9%	20.8*	-2.8%
CC(C)NC(=O)N1CCC2(CC1)CCN(C(=O)c1cccc(F)c1)CC2	/	/	/	-0.1%	/	6.1%
CCOC(=O)c1cnc(C(F)(F)F)nc1Oc1ccccc1	3.0%	20.0	6.2%	-2.0%	0.8	0.8%
COc1ccc(Cl)cc1NC(=O)c1c(C(=O)Nc2cccc(C)c2C)sc2nc(C)cc(=O)n12	/	/	/	-15.1%	/	/
COc1cc(-c2nc(-c3ccc(NC(=O)c4ccc5c(c4)OCO5)cc3)no2)cc(OC)c1OC	-12.3%	68.0*	-20.0%	0.2%	39.8*	-0.6%
CCCc1nc2nc(C)c(NS(=O)(=O)c3ccc(C)c(C)c3)c(=O)n2[nH]1	-10.5%	/	/	-3.4%	/	/
Cc1ccc(/C=N/NC(=O)c2cccs2)cc1[N+](=O)[O-]	8.6%	78.4*	-1.7%	3.9%	39.4*	-0.3%
CCc1ccccc1Oc1ccc(S(=O)(=O)N2CCN(C)CC2)cn1	2.6%	/	/	-0.9%	/	/
O=C(O)c1ccc(-c2ccc(/C=c3/sc4nc5ccccc5n4c3=O)o2)cc1Cl	7.4%	-5.2	9.2%	?	-0.8	-2.0%
CCOC(=O)c1ccc(NCc2ccc3c(c2)OCO3)cc1	-1.8%	66.0*	1.1%	0.7%	34.7*	0.7%
CC(C)(C)SCCNC(=O)/C=C/c1ccc([N+](=O)[O-])cc1	-4.4%	32.6*	0.1%	4.5%	20.6*	-3.8%
CCOC(=O)/C(C#N)=C/c1cc(C)n(-c2ccc(C)cc2)c1C	-1.5%	31.4	5.5%	-8.1%	18.5*	-3.3%
Cc1ccc(NC(=O)CC2SCCNC2=O)cc1Cl (configuration not stated)	0.8%	48.3*	-2.8%	4.8%	23.3*	-7.1%
O=C(N/N=C/c1ccccc1F)c1csc2c1CCCC2	-3.2%	79.0*	2.6%	-9.7%	41.6*	2.5%
N#Cc1ccc(Cn2ccnc2C(=O)Nc2ccccc2)cc1	-17.3%	35.1	7.4%	0.4%	19.9	-7.0%
CCOc1ccccc1Nc1nnc(-c2cc3cc(Cl)ccc3oc2=O)s1	/	/	/	1.2%	/	/
O=C(OCc1ccc(F)cc1Cl)c1ccccn1	-5.0%	18.5	?	0.4%	19.7*	15.2%
